# Laboratory results from PubChem BioAssay AID1508600 (Functional Genomics Laboratory (NCATS/FGL), 2020).
# Out of some 53,000 sequences screened, about 3,700 (7%) were called active. The entries come from a sample that favours actives as a whole. Unmarked numbers belong to inactive results.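 How the source made its calls: active means gene knockdowns whose robust z-score for IL-1 alpha signal is at least 2 or at most -2, so actives lie on both sides; inactive means the rest.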
# Assay: Components of the Cytosolic LPS Sensing Pathway: Gene Identification via Genome-wide siRNA Screen
# Conditions: RAW264.7 macrophages, IL-1a HTRF, actives lie on both sides, screened at 100 nM (by protocol), cells primed 5 h with Pam3CSK4 first
# From the text: Non-canonical inflammasome activation by cytosolic LPS is a critical component of the host response to Gram-negative bacterial infection, however we lack a comprehensive understanding of the cellular processes that control this pathway. Here we describe a genome-wide siRNA screen to identify genes regulating the mouse macrophage IL-1 alpha response to cytosolic LPS.
# RAW264.7 cells were maintained in complete DMEM media, comprising DMEM with 4.5 g/L glucose, 10% FBS (Gemini Bio-Products, West Sacramento, CA), 2 mM Glutamine (Lonza) and 20 mM HEPES (Lonza), hereafter complete DMEM.
# The RNAi screen was conducted in 384-well format using the Ambion Silencer Mouse Genome siRNA Library (#4391425), which consists of three unique, nonoverlapping, nonpooled siRNAs for each of 17,000 gene targets. siRNA reagents ([…]) were stamped into 384-well white flat-bottom microplates (Corning, 3570) using a Velocity11 VPrep liquid handling system (Agilent) integrated into a BioCel robotic platform (Agilent) in columns 1-22, leaving columns 23-24 empty for negative (Ambion, Negative control #1) and positive (mouse Casp4) controls, respectively. The median value of each plate's negative control column was used to normalize sample wells, and the positive control was used to assess transfection efficiency and assay performance.
# Lipofectamine RNAiMAX Transfection Reagent ([…]; Invitrogen) was added in […] serum-free, antibiotic-free media to plate wells using a Thermo Scientific Matrix WellMate and Microplate Stacker. Plates were incubated for 45 min at room temperature to allow for the sufficient formation of siRNA-lipid complexes. Cells were seeded at a density of 1x10^4 cells per well in 20 microL media containing 20% (vol/vol) FBS without antibiotics. The final concentration of siRNA in each well was 100 nM. Cells were cultured for 48h at 37 degrees C in 5% CO2 before addition of […] of TLR ligand Pam3CSK4 for 5 hours. The medium was then removed, replaced with […] growth media and cell were transfected with […] of LipidA and TransIT-TKO (Mirus) for 24 hour. At the end of the LipidA treatment, […] of supernatant was transferred to a 384 Greiner Bio-one non-binding low volume plate and […] of IL-1a HTRF reagent (Cisbio, 62MIL1APEH) was added and incubated at room temperature overnight. The plates were read on an EnVision plate reader (PerkinElmer). Cell viability was measured by adding 20ul Cell Titer Glo to the original plate and running a luminescence read on the EnVision. The quantified IL-1a signal for each siRNA gene-targeted well was divided by the median of the negative control wells and multiplied by 100 to achieve a negative control normalized value for each well/siRNA. This normalized value was then used to generate a robust z-score by first taking the log of each value and then by subtracting the median and dividing by the […].
row,Sequence,z-score
1,GGAUAUCCAAGUAAGGUGUTT against Mrpl9,-0.504
2,GGGAUAUUCAAAAUACUAGTT against Hells,0.653
3,GGUGUUAGCUUCUCAAAAUTT against Cltrn,0.497
4,GGGCAGAAACAAAAGGUUATT against Tmlhe,0.917
5,GGAAUCAAAGAUGGAGAGGTT against Galnt3,-0.409
6,GGGAGACCUGCUACUAUUGTT against Gtf3c2,2.58 (active)
7,GCACGUCAGAAUCUCCAGATT against Pln,-0.669
8,GCAUGGCUAUUUAACAUUCTT against Rpl7l1,0.171
9,CCUUAAGACCGGAUUUUUUTT against Cyp4f14,0.64
10,GCGACUGACCUUCAAACUGTT against Piwil4,0.193
11,GGUUUUGACAUCACAUUCUTT against Mtfr2,1.34
12,CGGAUACAGGUUCGGGUAATT against Nemp1,1.06
13,GGUGGACAAGCAAGUCUAGTT against Ube2o,1.97
14,GCCUGAUAGUGGUGGACAGTT against Tmem45a2,3.29 (active)
15,GGAUUCACGUAAGAUUGACTT against Prl6a1,0.0592
16,GGGACAGAAAGGAAAGACUTT against Ndufb4,0.0331
17,GGAGUUUCGCAUGAGCCUGTT against Shroom1,-0.0803
18,CGGAAGAAGCCAGUUAAGATT against Apol9b,0.665
19,GGAGUCAUAUGCACAGAUCTT against Tcte3,-0.706
20,GGGCUACACUUCUGUCUACTT against Nanos3,-1.26
21,GCUACGCUUCCUUAUUUGCTT against Tubgcp3,0.525
22,CCUGUCCUGAUGGUGAAACTT against Serpinb3c,0.619

row,Sequence,z-score
1,GCUGAUGUGAAUGGCUCACTT against Gmeb2,-1.02
2,GGGAGAUGAUUAGUUCAUUTT against Mad1l1,0.654
3,GGGCAAACUCUAUAAUCAGTT against BC023105,0.337
4,GUGCAUUGUCUUUUGUAGATT against Olfr1095,-0.753
5,GGACAGUGAAGAGGAUUCCTT against Anapc15,-0.988
6,GGAGAGCAAGGAGAACCAATT against Itga7,1.35
7,GGAAAGUUGUGAACUCUAATT against Olfr1157,0.583
8,GGCUGACAAGAGAUUUAAATT against 4930430F08Rik,-0.703
9,GUGCUAUUCAUGCACAGCATT against Psca,0.0658
10,GGCCAGUUUAAACCAGUCUTT against Frmd6,0.583
11,GGCAAAACAAAGAAUGAAATT against Prss40,-0.38
12,GGACCUUUAGCUGGUUUAGTT against Sowaha,0.559
13,GGACAGAGCCUAGAAAACUTT against Mpdu1,-1.15
14,GCUUCCUUCUUCUUGUCCATT against Vmn1r42,-0.475
15,GCAUGCUGACACUUACUUUTT against Olfr878,-0.872
16,CCAGAGAUUCCCACACGUCTT against Havcr1,-1.37
17,CCUUUGACGGCCAUGAGUATT against Muc6,-1.39
18,GGACAUUCUGCUACACAAGTT against Bsx,2.63 (active)
19,GCGGAUUCAGCUGAUGAUGTT against Sash1,-1.32
20,CCAGAUUAUGACAAAGCGUTT against Glyat,-0.0538
21,GGAUGAAGAAGAUGAAGAUTT against Prepl,-2.62 (active)
22,CGACAAGGAGACCUACAAATT against Itm2b,0.615

row,Sequence,z-score
1,GGUGCUUUGUUAUCCAUAATT against Tnfrsf26,-2.72 (active)
2,GCUGAAUACAGUUGGUGCUTT against Nelfa,-0.259
3,GGUCAAGAGGGAAAACUUUTT against Ctps,0.0558
4,GCCGACUGGUUAAAUACAUTT against Nme3,5.79 (active)
5,GGAUGCACUGAGGAACUCATT against Atg101,-0.573
6,GGGAACCAUCAAUAGGCACTT against Apol7a,0.923
7,CCAACAUCCUUAAGCGGCUTT against Lonp1,-0.161
8,CCAGGAACAGCUAUCGGAUTT against Homer2,-0.271
9,GGUCUCUGUUGCUUUGACUTT against Tgoln1,4.13 (active)
10,GGAAUAAAGAAUGGUAUACTT against Zfp280d,-0.0544
11,GGAAAGAGGGAAACUAAUUTT against Abhd17a,-0.694
12,GGCUGUCAUACUUUCAGGGTT against Hyal5,2.51 (active)
13,CCCAUUAAGGUAUAAUAUCTT against Olfr855,-0.301
14,GGAGUGUUGCCAGUUCCUATT against Tctn2,-0.434
15,GCUAACAACGUGUGCUUCUTT against Fam20a,-0.174
16,GGAACGACAAUAAAGCUUATT against Ninj1,0.029
17,GGCUUUUGAGAUUGCUAAATT against Mfap3l,-0.491
18,GGGAUACUUUCUUCGAGGATT against Soga3,-2.36 (active)
19,CCAAGUUUUAGCACCUAAATT against Dcp1a,0.769
20,GGUUUACCAGGAAAAUUGATT against Txnrd3,-1.09
21,GGAUCUGUGAGAAUCAUAGTT against Rabgap1l,-2.24 (active)
22,GCAUGCAAAUCUCCUCUAATT against Sema3b,-0.116

row,Sequence,z-score
1,GGGCACACAUAUGACCGUUTT against Rrad,0.261
2,GGAUUUUAGUGAAUUCCAUTT against Asah1,0.0675
3,GGGCAACCUGGUUACACAUTT against Zfp637,1.25
4,GGGUUUAUGGGCAUGUCCCTT against Adipor2,-0.964
5,GGGAGUAGAGAUCAAAGGCTT against Cfb,-0.0723
6,GGAGAUUGAAGAGCUCCGATT against Cabp1,-0.0021
7,UCCAAGCUGUUGUUUAUACTT against Acsl1,-0.0655
8,GGAAAGAAGAACCAAGCUCTT against Med6,-1.01
9,GGCCUCAAACUGAAUAUUATT against Serpina7,0.472
10,GGUGGACUCAUUCUAAUACTT against Nudt1,-1.06
11,GGCUAACCUGAGCAAACAGTT against Plvap,-2.21 (active)
12,CCUCUCAGAUGGUAUAUAATT against Olfr520,-2.14 (active)
13,GCUAUCGUGAUAAUCUGGATT against Gxylt2,-0.113
14,GCACAGGUGAGCUCUUUGATT against Nudt10,-1.12
15,GGCAACCUGCUGGUAAUCATT against Adrb3,3.53 (active)
16,GGAGGACUUUCAGUUAUAUTT against Ogfod3,1.32
17,CCUCAUUUCCAAACUCAAATT against Fbxw13,-0.491
18,GGUGUAAAGUAAUCAAGGCTT against Dbx2,0.453
19,GGCUACCUUCUACCUAAGGTT against Cyp2g1,1.42
20,CGACUACCAACAGUUCAUATT against P2rx6,1.14
21,GCGACAAGAGGCUUUAGCATT against Selenos,0.692
22,CCAACCUAAACAAUGCAUUTT against Actn4,-0.431

row,Sequence,z-score
1,AAACAGUCAUUUCCUAUAGTT against Olfr1502,-2.04 (active)
2,GGGUCACAGAGGUUACCCATT against Col2a1,1.25
3,CCAUAUACCCUCGAUGCCATT against Abhd16b,-2.76 (active)
4,CCUUAUAGCAUAAGCUUUATT against Olfr768,2.04 (active)
5,GGUCAUUGAGCUGAUGGACTT against Elovl1,4.34 (active)
6,GAAGCACAACCUCGGCUUUTT against AY074887,0.448
7,GGCCUUCACCAAAAGCAUCTT against Ncf2,-0.661
8,GGCUGACUCGCUUUCACCATT against Efna2,0.522
9,CCAAGUCCCUUUGUGGUGUTT against Twnk,-0.749
10,CCUCAUUUAGAUGUCUUGATT against Ran,-0.0987
11,GGUCAGUGACAUUAUCAAUTT against Vmn1r237,1.84
12,GCUCUCAGCAAAAACCGAGTT against Kif26b,2.98 (active)
13,CCGUGUCAUUUGGAGAGCUTT against Ndufaf5,-0.248
14,GGCUGAAGGAGCAAUCAAATT against L3mbtl3,1.85
15,GGAGAUGAUUUCCUACUUCTT against Rasgrp2,3.47 (active)
16,GGAUUCUGGGCUGAAUGGGTT against Pcdh18,-0.491
17,GGGUAUAGAGUCAAUCUGATT against Gfm2,-0.381
18,GGCUGUGGAAGUGCAGAACTT against Dnmt3a,-2.53 (active)
19,GGAAUUUAGAAAAUGUGACTT against Vmn1r227,-2.67 (active)
